The values below come from PubChem BioAssay AID686979 (National Center for Advancing Translational Sciences (NCATS), 2013).

About 50,000 (12%) of roughly 420,000 compounds were called active. Inconclusive results (about 26%) are left out. The sample as a whole holds a higher share of actives than the screen did. A number with no mark means an inactive call. The call rests on the fitted dose curve; in most records, active means well fitted inhibition curve with a large enough effect; inconclusive means small, poorly fitted or top-dose-only effect; inactive means flat fitted curve, though single readings scatter.
On the % scale 0 is the no-effect control and ±100 the full control effect; potency means the concentration at half of the fitted maximal effect.

The test can be described thus: qHTS for Inhibitors of human tyrosyl-DNA phosphodiesterase 1 (TDP1): qHTS in cells in presence of CPT. Further: nearly all actives have a fitted effect of over 55% in size. The note with it: chicken DT40 Tdp1-/-;hTDP1 cells + 20 nM CPT, ATP luminescence, 48 h; series mostly up to 46.2 µM; activity change, negative = growth inhibition: at the top concentration. Summed up:
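Chicken DT40 Tdp1-/- cells complemented with human TDP1, 400 cells/well, exposed to compounds plus 20 nM camptothecin for at least 48 h at 37 C; viability read as ATP content by CellTiter-Glo luminescence.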
A general note: qHTS replaces the single test concentration by a dilution series.
Take `COC(=O)c1ccc(COC(=O)C2CCN(S(=O)(=O)c3c(Cl)cccc3Cl)CC2)o1`: the “activity change, negative = growth inhibition” value is 12.1%. Consider `COc1cc2cc(C(=O)N/N=C/c3cccc(OC)c3OC)[nH]c2cc1OC`, for which the “activity change, negative = growth inhibition” value was -7.05%.

As for `CC(NC(=O)c1ccccc1SCC(=O)N1CCCC1)c1ccccc1` (stereo not drawn), the “activity change, negative = growth inhibition” value was -7.91%.

For the compound `c1ccc(CNc2ncncc2-c2cccnc2)cc1`, the “activity change, negative = growth inhibition” value was -1.78%. Still for that read-out and setting: the result for `CC(=O)Nc1ccc2c3c(ccc([N+](=O)[O-])c13)CC2` reads -4.5%; that for `O=C(c1cccnc1)N1CCN(S(=O)(=O)c2cccs2)CC1`, -5.05%. On the same count and under the same terms, the result for `C=CCNC(=O)C1CC2c3ccccc3C1c1ccccc12` (stereo not drawn) reads -16.5%; that for `COc1cccc(NC(=O)C(Sc2nnnn2C)c2ccccc2)c1` (stereo not drawn), -14.2%. For the compound `COc1cccc(CNc2nc(NCc3ccccc3OC)nc3ccsc23)c1`, the Potency was 9.2 µM (active). For `CCCCCc1c(-c2cccc(Br)c2)ncn1CCc1ccccc1OC`, the Potency was 11.6 µM (active). In the case of `CCN(CC)CCCN1C(=O)C(=O)/C(=C(/O)c2c(C)nc3ccccn23)C1c1ccc(C)o1` (stereo not drawn), the “activity change, negative = growth inhibition” value is -12.8%. On the same count and under the same terms, next, `Cc1cc(C)cc(C(=O)NC2C(=O)N3C(C(=O)O)=C(CSc4nnc(C)s4)CSC23)c1` (stereo not drawn): -7.95%. On the same count and under the same terms, the result for `CN(c1ccccn1)c1ncnc2[nH]ncc12` reads -1.97%; that for `CC(=O)c1ccc(N2CCN(C(=O)CCNC(=O)Cn3ccc4ccccc4c3=O)CC2)cc1`, -22.6%; that for `CCC(C)N(C(=O)CSc1nnnn1-c1ccccc1OC)C1CCS(=O)(=O)C1` (stereo not drawn), -22.6%. Same read-out and setting: the result for `Cc1c(OC(C)C(=O)N[C@@H](Cc2ccccc2)C(=O)O)ccc2c3c(c(=O)oc12)CCCC3` (stereo partly drawn) reads 2.76%.

For `O=S(=O)(ON(c1ccccc1)S(=O)(=O)c1ccccc1)c1ccccc1`, the “activity change, negative = growth inhibition” value is 3.88%. `Cc1nc2ccccc2n1CC(=O)N/N=C/c1cccs1`: the “activity change, negative = growth inhibition” value was 5.92%. As for `Cc1ccc2nc(/C(C#N)=C/c3ccc(-c4ccc(C(=O)OC(C)C)cc4)o3)[nH]c2c1`, the Potency is 7.31 µM (active). As to `CC(=O)c1sc(N/N=C/c2ccc(C(C)C)cc2)nc1C`, the “activity change, negative = growth inhibition” value was -22.3%. For the compound `Clc1ccccc1CSc1nncn2c1cc1occc12`, the “activity change, negative = growth inhibition” value was -7.58%. Turning to `Cc1ccc(S(=O)(=O)N[C@@H](Cc2ccccc2)C(=O)N2CCC(C(=O)N[C@H](C(=O)O)C(C)O)CC2)cc1` (stereo partly drawn), the “activity change, negative = growth inhibition” value was 9.5%.

Consider `Fc1cccc(Cc2noc(CN3CCN(c4cnccn4)CC3)n2)c1`, for which the “activity change, negative = growth inhibition” value is 1.52%. Consider `CCOCCn1c(C(C)C)nc2ccccc21`, for which the “activity change, negative = growth inhibition” value was -0.999%. Same read-out and setting: the result for `CCOC(=O)N1CCc2c(sc3c2c(=O)n(Cc2ccccc2)c(=O)n3CC(=O)Nc2cccc(C)c2)C1` reads -5.93%. Regarding `Cc1noc(NS(=O)(=O)c2ccc(NC(=O)c3oc4ccc(F)cc4c3C)cc2)c1C`, the “activity change, negative = growth inhibition” value is -14.1%.

In the case of `COc1ccc(C)cc1N(C)C(=O)c1c(C)oc2ncnc(N3CCOCC3)c12`, the “activity change, negative = growth inhibition” value is 24.5%.

With `COc1ccc2[nH]c(=O)c(CNc3ccc(C)c(C)c3)cc2c1`, the Potency is 4.11 µM (active). Regarding `COc1ccc(CCNC(=O)c2cc3cccc4c3n2CC(C)S4)c(OC)c1OC` (stereo not drawn), the Potency is 20.6 µM (active). Turning to `O=C(CCc1ccccc1)NCc1cccnc1`, the “activity change, negative = growth inhibition” value is 3.47%. On the same count and under the same terms, next, `CCc1nc(N2CCN(C(C)=O)CC2)c2c3c(sc2n1)CCCC3`: -8.38%. For `CCCCn1c(SCC(=O)N2CCC(C(=O)OCC)CC2)nc2cc(S(N)(=O)=O)ccc21`, the “activity change, negative = growth inhibition” value was -9.44%.

For `O=C(O)/C=C/C(=O)Nc1ccc(F)cc1F`, the “activity change, negative = growth inhibition” value is 13.5%. As for `Cc1cccc(N(CC(=O)N2CCCC2)S(C)(=O)=O)c1C`, the “activity change, negative = growth inhibition” value was -0.939%. The same measure, in the same setting: next, `COc1ccc(C(=O)NC(=S)N2CCNC(=O)C2CC(=O)OC(C)C)cc1` (stereo not drawn): -7.41%; `CC1C(=O)C(C)C(c2ccc(O)cc2)NC1c1ccc(O)cc1` (stereo not drawn): -17.5%. On the same count and under the same terms, next, `CCn1c(SCC(=O)Nc2nccs2)nnc1-c1ccco1`: 1.22%; `CC(C)(C)c1cc(P(=O)(c2ccccc2)c2ccccc2)ccc1O`: -13.8%.

With `CC(=O)c1ccc(S(=O)(=O)N2CCC3(CC2)OCCO3)cc1`, the “activity change, negative = growth inhibition” value is -1.56%. As to `C(=Nc1ccc(/C=C/c2ccnc3ccccc23)cc1)c1cc2c3c(c1)CCCN3CCC2`, the Potency is 11.2 µM (active). For `COc1ccc2c(c1OC)C(=O)OC2c1c(O)nc(SC)n(-c2ccccc2)c1=O` (stereo not drawn), the Potency entry is “inactive”. For the compound `CCOC(=O)c1nn(-c2ccccc2F)c2nc(Nc3ccccc3)cc(=O)n12`, the “activity change, negative = growth inhibition” value is -11%. Consider `COC(=O)CSc1nccc(-c2cccs2)n1`, for which the “activity change, negative = growth inhibition” value is 3.52%.

Regarding `CCC1(c2ccccc2)NC(=O)N(CC(=O)c2ccc3c(c2)OCO3)C1=O` (stereo not drawn), the “activity change, negative = growth inhibition” value is -5.41%. Take `O=C(CC1CCCCC1)NCc1ccc(F)cc1`: the “activity change, negative = growth inhibition” value is -1.57%.

On to `O=[N+]([O-])c1cccc(/C=N/Nc2ncc(Br)cn2)c1`, for which the “activity change, negative = growth inhibition” value was -2.55%. `CCOc1cc(C)c(Cl)cc1S(=O)(=O)n1nnc2ccccc21`: the “activity change, negative = growth inhibition” value was -14.4%. Take `COCCN1C(=O)C(=O)/C(=C(/O)c2ccc(S(=O)(=O)N3CCOCC3)cc2)C1c1ccc(O)c(OC)c1` (stereo not drawn): the “activity change, negative = growth inhibition” value is 2.61%.

Take `COc1ccc(C(=O)CSc2c(C(C)C)cnc3c2c(=O)n(C)c(=O)n3C)cc1`: the Potency was 16.4 µM (active). Turning to `O=C(Nc1c(Br)cc2c(c1Br)Cc1ccccc1-2)C(F)(F)F`, the “activity change, negative = growth inhibition” value is -14%. As to `Cc1ccccc1OCCOc1ccc([N+](=O)[O-])cc1/C=N/n1cnnc1`, the Potency was 1.16 µM (active).

In the case of `O=C(COC(=O)c1ccccc1)c1ccc2c(c1)OCCO2`, the “activity change, negative = growth inhibition” value is 4.32%. Regarding `CCOC(=O)c1cc(-c2sc(NC(=O)c3ccccc3)nc2C)n(Cc2ccccc2)n1`, the Potency is 16.4 µM (active).
